Values joined by “and” are separate entries in the source; they are usually repeats but may differ in a detail not shown here. Equal entries are not always repeated. Records with an inconclusive call do not appear. A call without a number means that no potency is given here. Some structures have more than one record in an assay (separate samples or runs), and their calls can disagree. Active and inactive are the calls of the source. Unless noted, the call rests on the fitted dose curve; in most records, active means well fitted curve in the direction sought with a large enough effect in the repeat runs; inconclusive means weak or mixed curves; inactive means no such curve, though single readings can be large; an effect the other way counts as inactive or inconclusive.
Columns and labels:
[1] = qHTS assay to identify small molecule antagonists of the estrogen related receptor (ERR) signaling pathway from Tox21 library - cell viability counter screen (AID 1224834); further: nearly all actives have a fitted effect of over 30% in size; further: potency means the concentration at half of the fitted maximal effect
Procedure, shortened: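 Multiplexed viability counter screen in ERR cells: 17.5 h compound exposure at 37 C, CellTiter-Fluor added, 30 min at 37 C/5% CO2, fluorescence read.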

[2] = target: Luciferin 4-monooxygenase (Photinus pyralis) (UniProt P08659); assay: qHTS assay to identify small molecule inhibitors of firefly luciferase (AID 1224835); further: nearly all actives have a fitted effect of over 25% in size; further: potency means the concentration at half of the fitted maximal effect
Procedure, shortened: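 Biochemical qHTS: compounds run as interplate titrations against purified firefly enzyme, with D-luciferin and ATP each at its KM concentration. Light output recorded by CCD imaging.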

[3] = qHTS assay to identify small molecule agonists of the constitutive androstane receptor (CAR) signaling pathway - cell viability counter screen (AID 1224836); further: series mostly up to about 92 µM; nearly all actives have a fitted effect of over 45% in size
Procedure, shortened: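 HepG2-CYP2B6-hCAR, 2500 cells/well, 4 h pre-incubation; cpd 15 conc + PK11195 0.75 uM final; 23 h, 37 C/5% CO2; CellTiter-Fluor, fluorescence.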

[4] = qHTS assay to identify small molecule antagonists of the constitutive androstane receptor (CAR) signaling pathway - cell viability counter screen (AID 1224837); further: series mostly up to about 92 µM; nearly all actives have a fitted effect of over 45% in size
Procedure, shortened: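 Read-out: CellTiter-Fluor fluorescence after 23 hr at 37 C/5% CO2. Cells: HepG2 double-stable for hCAR and CYP2B6-2.2kb. Compounds tested at 15 concentrations in the presence of CITCO, final concentration 50 nM.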

[5] = target: Nuclear receptor subfamily 1 group I member 3 (Homo sapiens) (UniProt Q14994); assay: qHTS assay to identify small molecule antagonists of the constitutive androstane receptor (CAR) signaling pathway (AID 1224838);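 further: HepG2 cells stably expressing hCAR with CYP2B6 luciferase reporter stimulated by CITCO; nearly all actives have a fitted effect of over 40% in size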; further: potency means the concentration at half of the fitted maximal effect
Procedure, shortened: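 Read-out: ONE-Glo luciferase luminescence after 30 min at room temperature. HepG2-CYP2B6-hCAR double-stable cells, compounds in 15-point titration plus 50 nM CITCO final, 24 h at 37 C/5% CO2.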

[6] = target: Nuclear receptor subfamily 1 group I member 3 (Homo sapiens) (UniProt Q14994); assay: qHTS assay to identify small molecule agonists of the constitutive androstane receptor (CAR) signaling pathway (AID 1224839); further: nearly all actives have a fitted effect of over 15% in size; further: potency means the concentration at half of the fitted maximal effect
Procedure, shortened: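 HepG2-CYP2B6-hCAR cells, 2500/well, 4 h pre-incubation; compounds 15 conc.; PK11195 0.75 uM final; 24 h, 37 C/5% CO2; ONE-Glo luciferase read.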

[7] = qHTS assay to identify small molecule antagonists of the estrogen related receptor signaling pathway with the pleiotropic PPARgamma coactivator (PGC) from Tox21 10K library - cell viability counter screen (AID 1224840; active means well fitted cell-killing curve with a large enough effect in the repeat runs, not every such curve was filed as active; further: nearly all actives have a fitted effect of over 40% in size)
Procedure, shortened: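 Fluorescence read-out of CellTiter-Fluor viability reagent, added after cells had been exposed to compound in DMSO for 17.5 h at 37 C; 30 min development at 37 C/5% CO2. Cells: PGC/ERR line, 2,000/well.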

[8] = qHTS assay to identify small molecule agonists of the estrogen related receptor signaling pathway with the pleiotropic PPARgamma coactivator (PGC) from Tox21 10K library (AID 1224842); further: nearly all actives have a fitted effect of over 15% in size; further: potency means the concentration at half of the fitted maximal effect
Procedure, shortened: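 PGC/ERR reporter cell line, 2,000 cells per well, incubated 6 h at 37 C before 23 nL compound in DMSO was added. After 18 h at 37 C, One-Glo luminescence read following 30 min at room temperature.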

[9] = qHTS assay to identify small molecule antagonists of the estrogen related receptor signaling pathway with the pleiotropic PPARgamma coactivator (PGC) from Tox21 10K library (AID 1224841; call rule not given here; further: series mostly up to about 92 µM; actives are mostly falling curves and most rising ones were filed inactive; nearly all actives have a fitted effect of over 50% in size)
Procedure, shortened: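 Luminescence read-out (One-Glo luciferase reagent, 30 min at room temperature) from PGC/ERR cells exposed to DMSO-dissolved test compounds for 18 h at 37 C; cells, 2,000 per well, had been preincubated 6 h before compound transfer.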

Luciferin 4-monooxygenase (Photinus pyralis), sequence (P08659 whole entry, looked up): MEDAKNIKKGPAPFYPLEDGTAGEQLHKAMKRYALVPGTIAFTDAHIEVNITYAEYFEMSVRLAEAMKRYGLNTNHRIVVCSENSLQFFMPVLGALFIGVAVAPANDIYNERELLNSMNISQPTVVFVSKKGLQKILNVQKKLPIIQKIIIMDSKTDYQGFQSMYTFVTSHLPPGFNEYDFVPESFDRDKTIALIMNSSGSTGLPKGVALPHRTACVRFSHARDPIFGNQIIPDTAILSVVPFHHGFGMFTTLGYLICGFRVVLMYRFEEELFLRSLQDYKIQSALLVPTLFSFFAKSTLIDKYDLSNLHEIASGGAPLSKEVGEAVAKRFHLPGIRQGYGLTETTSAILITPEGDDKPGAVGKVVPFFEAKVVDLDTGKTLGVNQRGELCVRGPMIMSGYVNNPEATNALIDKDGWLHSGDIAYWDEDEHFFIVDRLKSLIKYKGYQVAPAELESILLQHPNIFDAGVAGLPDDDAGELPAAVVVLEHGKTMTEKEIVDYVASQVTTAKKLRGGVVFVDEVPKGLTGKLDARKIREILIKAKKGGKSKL
Nuclear receptor subfamily 1 group I member 3 (Homo sapiens), sequence (Q14994 whole entry, looked up): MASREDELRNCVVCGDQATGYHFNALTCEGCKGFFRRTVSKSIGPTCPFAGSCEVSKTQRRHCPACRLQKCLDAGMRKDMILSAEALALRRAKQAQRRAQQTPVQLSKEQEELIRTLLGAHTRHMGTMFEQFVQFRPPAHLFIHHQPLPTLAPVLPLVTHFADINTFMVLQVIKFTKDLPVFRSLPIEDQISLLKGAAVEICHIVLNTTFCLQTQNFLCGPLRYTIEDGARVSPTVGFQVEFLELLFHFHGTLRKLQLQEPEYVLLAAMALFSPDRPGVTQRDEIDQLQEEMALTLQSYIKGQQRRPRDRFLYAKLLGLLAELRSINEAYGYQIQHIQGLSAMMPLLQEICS

**Q.** Which results are given for `ClP(Cl)(Cl)(Cl)Cl`?
**A.** Potency [1]: inactive; Potency [2]: 31.9 µM (active); Potency [3]: inactive; Potency [4]: inactive; Potency [5]: inactive; Potency [6]: inactive; Potency [7]: inactive; Potency [8]: inactive

**Q.** With `N#Cc1ccc(Cl)cc1` as the compound, how does the Potency [1] read?
**A.** Its Potency is “inactive”.

**Q.** And the Potency [2]?
**A.** The Potency was “inactive”.

**Q.** What about the Potency [3] of the same compound?
**A.** The Potency was “inactive”.

**Q.** And the Potency [4]?
**A.** The Potency was “inactive”.

**Q.** What about the Potency [5] of the same compound?
**A.** The Potency was “inactive”.

**Q.** And the Potency [6]?
**A.** The Potency was “inactive”.

**Q.** And the Potency [7]?
**A.** Its Potency is “inactive”.

**Q.** What about the Potency [9] of the same compound?
**A.** Its Potency is “inactive”.

**Q.** And the Potency [8]?
**A.** Its Potency is “inactive”.

**Q.** For `C=CC(=O)OCCCCO`, which Potency [1] is on record?
**A.** Its Potency is “inactive”.

**Q.** And the Potency [2]?
**A.** The Potency was “inactive”.

**Q.** And the Potency [3]?
**A.** The Potency was “inactive”.

**Q.** And the Potency [4]?
**A.** The Potency was “inactive”.

**Q.** And the Potency [5]?
**A.** Its Potency is “inactive”.

**Q.** What about the Potency [6] of the same compound?
**A.** Its Potency is “inactive”.

**Q.** And the Potency [7]?
**A.** Its Potency is “inactive”.

**Q.** What about the Potency [9] of the same compound?
**A.** The Potency was “inactive”.

**Q.** What about the Potency [8] of the same compound?
**A.** Its Potency is “inactive”.

**Q.** Which Potency [1] does the source give for `Cc1ccccc1CCl` here?
**A.** The Potency was “inactive”.

**Q.** And the Potency [2]?
**A.** The Potency was “inactive”.

**Q.** And the Potency [3]?
**A.** The Potency was “inactive”.

**Q.** And the Potency [4]?
**A.** The Potency was “inactive”.

**Q.** And the Potency [5]?
**A.** The Potency was “inactive”.

**Q.** What about the Potency [6] of the same compound?
**A.** The Potency was “inactive”.

**Q.** And the Potency [8]?
**A.** Its Potency is “inactive”.

**Q.** Which Potency [1] does the source give for `O=C(O)C(F)(F)C(F)(F)C(F)(F)C(F)(F)C(F)(F)C(F)(F)C(F)(F)C(F)(F)C(F)(F)F` here?
**A.** Its Potency is “inactive”.

**Q.** What about the Potency [2] of the same compound?
**A.** The Potency was “inactive”.

**Q.** What about the Potency [3] of the same compound?
**A.** Its Potency is “inactive”.

**Q.** And the Potency [4]?
**A.** The Potency was “inactive”.

**Q.** And the Potency [5]?
**A.** Its Potency is “inactive”.

**Q.** And the Potency [6]?
**A.** Its Potency is “inactive”.

**Q.** What about the Potency [7] of the same compound?
**A.** The Potency was “inactive”.

**Q.** And the Potency [9]?
**A.** Its Potency is “inactive”.

**Q.** And the Potency [8]?
**A.** The Potency was “inactive”.

**Q.** Which results are given for `Brc1ccccc1`?
**A.** Potency [1]: inactive; Potency [2]: inactive; Potency [3]: inactive; Potency [4]: inactive; Potency [5]: inactive; Potency [6]: inactive; Potency [7]: inactive

**Q.** Which Potency [1] does the source give for `CC/C(=N\OC/C=C/Cl)C1=C(O)CC(C2CCOCC2)CC1=O` (centres undefined) here?
**A.** The Potency was “inactive”.

**Q.** And the Potency [2]?
**A.** Its Potency is “inactive”.

**Q.** What about the Potency [3] of the same compound?
**A.** Its Potency is “inactive”.

**Q.** And the Potency [4]?
**A.** The Potency was “inactive”.

**Q.** And the Potency [5]?
**A.** The Potency was “inactive”.

**Q.** What about the Potency [6] of the same compound?
**A.** The Potency was “inactive”.

**Q.** And the Potency [8]?
**A.** The Potency was “inactive”.

**Q.** What does the source list for `ClC=C(Cl)Cl`?
**A.** Potency [1]: inactive; Potency [2]: inactive; Potency [3]: inactive; Potency [4]: inactive; Potency [5]: inactive; Potency [6]: inactive; Potency [7]: inactive; Potency [9]: inactive; Potency [8]: inactive

**Q.** Which Potency [1] does the source give for `COc1ccc(-c2ccccc2)cc1NNC(=O)OC(C)C` here?
**A.** Its Potency is 63.7 µM (active).

**Q.** And the Potency [2]?
**A.** The Potency was “inactive”.

**Q.** What about the Potency [3] of the same compound?
**A.** The Potency was “inactive”.

**Q.** What about the Potency [4] of the same compound?
**A.** Its Potency is “inactive”.

**Q.** What about the Potency [5] of the same compound?
**A.** Its Potency is “inactive”.

**Q.** What about the Potency [6] of the same compound?
**A.** The Potency was 63.7 µM (active).

**Q.** And the Potency [8]?
**A.** Its Potency is “inactive”.

**Q.** For `O=C1C(Cl)C(CCl)CN1c1cccc(C(F)(F)F)c1` (centres undefined), which Potency [1] is on record?
**A.** Its Potency is “inactive”.

**Q.** And the Potency [2]?
**A.** The Potency was “inactive”.

**Q.** What about the Potency [3] of the same compound?
**A.** Its Potency is “inactive”.

**Q.** And the Potency [4]?
**A.** The Potency was “inactive”.

**Q.** And the Potency [5]?
**A.** Its Potency is “inactive”.

**Q.** What about the Potency [6] of the same compound?
**A.** Its Potency is “inactive”.

**Q.** What about the Potency [7] of the same compound?
**A.** The Potency was “inactive”.

**Q.** And the Potency [8]?
**A.** The Potency was “inactive”.

**Q.** What does the source list for `C=CC(=O)OCC(C)C`?
**A.** Potency [1]: inactive; Potency [2]: inactive; Potency [3]: inactive; Potency [4]: inactive; Potency [5]: inactive; Potency [6]: inactive; Potency [7]: inactive; Potency [8]: inactive

**Q.** Which Potency [1] does the source give for `Cc1ccc(N)cc1C` here?
**A.** The Potency was “inactive”.

**Q.** What about the Potency [2] of the same compound?
**A.** The Potency was “inactive”.

**Q.** And the Potency [3]?
**A.** The Potency was “inactive”.

**Q.** What about the Potency [4] of the same compound?
**A.** The Potency was “inactive”.

**Q.** And the Potency [5]?
**A.** The Potency was “inactive”.

**Q.** What about the Potency [6] of the same compound?
**A.** Its Potency is 4.9 µM (active).

**Q.** And the Potency [7]?
**A.** Its Potency is “inactive”.

**Q.** And the Potency [8]?
**A.** The Potency was 3.47 µM (active).

**Q.** For `O=C(CCl)c1ccc(Cl)cc1Cl`, which Potency [1] is on record?
**A.** The Potency was “inactive and 21.1 µM (active)”.

**Q.** What about the Potency [2] of the same compound?
**A.** Its Potency is “inactive”.

**Q.** And the Potency [3]?
**A.** The Potency was “inactive”.

**Q.** And the Potency [4]?
**A.** The Potency was “inactive”.

**Q.** And the Potency [5]?
**A.** The Potency was 13.3 µM (active).

**Q.** What about the Potency [6] of the same compound?
**A.** Its Potency is “inactive”.

**Q.** And the Potency [7]?
**A.** Its Potency is “inactive”.

**Q.** And the Potency [8]?
**A.** The Potency was “inactive”.

— PubChem BioAssay (Tox21)
